# Results as given in PubChem BioAssay (Tox21).
# Values without a mark were called inactive. Calls of active or inactive are those of the source. Calls come from the whole dose curve.
# Molecular target: Acetylcholinesterase (Homo sapiens) (UniProt P22303)
# Test: Acetylcholinesterase (AChE) small molecule antagonists: enzyme-based qHTS assay with human liver microsomes (AID 1347399); note: nearly all actives have a fitted effect of over 60% in size
# Conditions: Potency: qHTS inhibition; outcome: qHTS inhibition; series mostly up to 115 µM; activity change, negative = inhibition: at the top concentration
# In short: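 Recombinant human AChE (50 mU/mL in the enzyme mix) and human liver microsomes (0.25 mg/mL final) were preincubated with compound and NADPH (0.25 mg/mL final) for 30 min at 37 C. Acetylthiocholine/DTNB was then added; thiocholine was read colorimetrically after 10 min at room temperature.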
# % is set by controls: 0 for no effect and ±100 for the full control effect.
# Chain of Acetylcholinesterase (Homo sapiens) (P22303 whole entry, looked up): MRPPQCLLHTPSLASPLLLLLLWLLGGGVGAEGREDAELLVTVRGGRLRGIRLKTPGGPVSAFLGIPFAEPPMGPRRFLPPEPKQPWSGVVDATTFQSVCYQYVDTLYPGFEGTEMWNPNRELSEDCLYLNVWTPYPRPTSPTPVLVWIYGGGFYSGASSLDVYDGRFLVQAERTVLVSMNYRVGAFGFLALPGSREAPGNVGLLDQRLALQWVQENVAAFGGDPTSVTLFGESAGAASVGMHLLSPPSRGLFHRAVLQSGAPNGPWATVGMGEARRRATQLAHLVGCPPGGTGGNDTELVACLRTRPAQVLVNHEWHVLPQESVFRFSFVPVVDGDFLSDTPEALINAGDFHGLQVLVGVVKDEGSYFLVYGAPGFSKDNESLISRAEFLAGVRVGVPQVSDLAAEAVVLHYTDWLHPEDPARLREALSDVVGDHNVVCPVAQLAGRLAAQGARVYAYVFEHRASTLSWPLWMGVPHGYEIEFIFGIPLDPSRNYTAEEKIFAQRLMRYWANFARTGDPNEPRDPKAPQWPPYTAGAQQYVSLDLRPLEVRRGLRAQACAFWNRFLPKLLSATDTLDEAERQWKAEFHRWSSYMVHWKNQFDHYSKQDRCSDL
Compound,"activity change, negative = inhibition",Potency
C/C=C/C(=O)C1=C(C)CCCC1(C)C,0%,–
CCCCCCCCCOCC1CO1 (stereo not given),0.341%,–
CCCCCCCCCCCCCCCC(=O)OCC,0.821%,–
C1COCCN1,–,inactive
OCc1ccc(Cl)cc1Cl,–,inactive
CCCCC(CC)COC(=O)CS (stereo not given),–,inactive
SC1CCCC1,-1.22%,–
CSc1cnc(C)cn1,0.235% [at 300 µM],–
c1ccc(CCNc2nc(-c3ccccc3)cs2)cc1,-0.466% [at 53 µM],–
CC(C)(C)C(=O)OCOP(=O)(COCCn1cnc2c(N)ncnc21)OCOC(=O)C(C)(C)C,-0.614% [at 53 µM],–
CCCO[Si](OCCC)(OCCC)OCCC,0%,–
O=C(O)CCCCCCCCC(=O)O,–,inactive
Oc1cc2ccccc2cc1O,-2.99%,–
CCCOCC(C)O (stereo not given),–,inactive
CCCCCCCCCCCCCCCCC(=O)O,0.971% [at 53 µM],–
O=C1CCCCCN1,–,inactive
O=Cc1c(Cl)cccc1Cl,-0.511%,–
C#Cc1cccc(Nc2ncnc3cc(OCCOC)c(OCCOC)cc23)c1,-0.338% [at 53 µM],–
O=c1cc(-c2ccccc2)oc2cc(O)cc(O)c12,3.58%,–
C[C@]12C=CC(=O)C=C1CC[C@@H]1[C@@H]2C(=O)C[C@@]2(C)[C@H]1CC[C@]2(O)C(=O)CO,–,inactive

Compound,"activity change, negative = inhibition",Potency
CCOc1ccc(NC(=O)CC(C)=O)cc1,-0.153%,–
COC(=O)OC,–,inactive
C=CC(C)(C)O,0.654%,–
Nc1ccc(S(=O)(=O)Nc2nccs2)cc1,–,inactive
CC(C)c1cccc(C(C)C)c1N1C(=O)c2ccc(O)cc2C1=O,6.26%,–
O=c1n(CCO)c(=O)n(CCO)c(=O)n1CCO,–,inactive
NCC1CCC(C(=O)Oc2ccc(CCC(=O)O)cc2)CC1 (stereo not given),-0.0052% [at 53 µM],–
CCN1CCCC1=O,–,inactive
C#CC1(O)CC[C@H]2[C@@H]3CCC4=CCCC[C@@H]4[C@H]3CC[C@@]21C (stereo not given in full),–,inactive
OCCN1CCN(CCO)CC1,-2.7%,–
CCN[C@H]1CN(CCCOC)S(=O)(=O)c2sc(S(N)(=O)=O)cc21,-1.08% [at 53 µM],–
O=Cc1cc2ccccc2o1,0.435%,–
CC(O)CNCC(C)O (stereo not given),–,inactive
Cc1cc(C)n(CO)n1,1.31%,–
CC12CCCC=C1C(=O)OC2=O (stereo not given),-0.679%,–
CC[C@H](C)COC(=O)/C=C/c1ccc(N=Cc2ccc(OC)cc2)cc1,2.03%,–
CCCCOCCOCCOCCO,–,inactive
CC1=CCC(=O)O1,0.376%,–
CC(O)CC(C)(C)O (stereo not given),–,inactive
Cc1cc(=O)[nH]c(C(C)C)n1,–,inactive
